High-throughput results (PubChem BioAssay)
MbtI inh = MbtI salicylate synthase inhibitors, primary screen, biochemical, fluorescence intensity. purified MbtI enzyme, fluorescence intensity read-out. 100,000 compounds, 0.89% hits. AID 493033, 2011. P9WFX0. inhibition, % (test concentration not listed); in the data active means inhibition mostly above about 56%, no sharp cut-off; inactive means mostly below about 77%
MenB inh = M. tuberculosis MenB inhibitors, primary screen, biochemical, absorbance. 1,4-dihydroxy-2-naphthoyl-CoA synthase (Mycobacterium tuberculosis (strain ATCC 25618 / …. MenB enzyme assay, absorbance read-out. inhibition, % (no concentration beside the values). 100,000 compounds, 0.43% hits; in the data active means inhibition above about 21%, passing the limit was not always enough
Target sequence (P9WNP5 whole entry, looked up): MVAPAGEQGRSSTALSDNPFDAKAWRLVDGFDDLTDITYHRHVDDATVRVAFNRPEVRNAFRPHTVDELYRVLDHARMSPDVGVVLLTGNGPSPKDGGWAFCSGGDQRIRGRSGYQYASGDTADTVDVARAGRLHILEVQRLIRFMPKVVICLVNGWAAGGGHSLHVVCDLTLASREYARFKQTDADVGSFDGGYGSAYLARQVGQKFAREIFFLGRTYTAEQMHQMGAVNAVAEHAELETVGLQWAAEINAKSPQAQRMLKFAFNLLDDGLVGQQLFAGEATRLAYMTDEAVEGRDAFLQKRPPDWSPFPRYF
PV pol inh = poliovirus RdRp elongation inhibitors, primary screen, biochemical, fluorescence polarization, total intensity | 150,000 compounds, 0.66% hits | poliovirus polymerase elongation; hits give low values | AID 588519, 2011 | Genome polyprotein (Poliovirus type 1 (strain Mahoney)), P03300 | % elongation, % (compound at 16.7 µg/mL); in the data active means % elongation below about 90%
AID504770 = growth inhibition of E. coli YBA685, primary screen, V. cholerae RctB inhibitors. E. coli YBA685 rctB-dependent plasmid, OD600 growth, 3 h; hits give low values. z-score (concentration not given with the values). 130,000 compounds, 0.27% hits; in the data active means z-score below about -2, passing the limit was not always enough
Numbers without * were called inactive; . = no result given; ! = not active in a repeat. This is a sample that favours compounds with a hit; in the whole collection about 1.5% have one here.

SMILES	MbtI inh	MenB inh	PV pol inh	AID504770
O=c1nc(Nc2ccccc2)[nH]c(=O)[nH]1	.	-11	104	-0.7
NC1CCN(C(=O)NC2CCCCC2)CC1	-3	24*	101	-0.2
CN1CCN(CCNC(=O)c2ccc(Cn3c(SCc4ccccc4)nc4cccnc43)cc2)CC1	87	10	100	1.2
CC(NC(=O)CN1CCN(C(=O)c2cccs2)CC1)c1ccc(F)cc1F (stereo not given)	-4	0	107	-0.3
CCCCC(=O)Nc1ccc2nc(SCC(=O)N3CCOCC3)sc2c1	.	.	112	.
COc1ccc(CN=CC2C(=O)N(c3nc4ccccc4s3)N=C2C(F)(F)F)cc1 (stereo not given)	.	-8	108	-0.2
COc1cc2c(cc1OC)C(C)N(C(=O)CN1C(=O)CCc3ccccc31)CC2 (stereo not given)	-6	-11	102	-2.9*
Cc1ccc(/C=C/C2=Cc3c(sc(N)c3C#N)C(C)(C)C2)o1	89*	-42	104	0.4
COc1ccc(-c2[nH]ncc2C(=O)NCc2cccc(OC)c2)cc1	.	.	110	.
CC(C)Cn1c(SCc2nnc(-c3cccs3)o2)nc(O)cc1=O	17	-165	83*	-1.1
CCCC(=O)Oc1c(Sc2ccccc2)c(C)nn1-c1ccccc1	58*	.	.	.
CCOC(=O)c1ccc(NC(=O)CN2C(=O)c3ccccc3C2=O)cc1	-10	0	104	-0.05
Cc1ccc(Cl)cc1NC(=O)c1oc2c(c1C)-c1[nH]ncc1CC2	.	.	78*	.
COC(=O)/C=C/S(=O)(=O)c1ccc(Br)cc1	100*	-11	104	-2.8*
O=C(Nc1ccccc1)c1cnc(-c2ccc3c(c2)CCO3)s1	.	.	.	-1.1
CC(C(=O)O)c1ccc(N2Cc3ccccc3C2=O)cc1 (stereo not given)	-4	-14	102*!	0.45
OCn1c(=S)sc2ccccc21	93*	.	102	-0.4
Cc1c(-c2nc(-c3ccccc3F)no2)nnn1-c1cc(F)ccc1F	.	.	98	.
O=C(c1cc(=O)[nH]c2ccccc12)N1CCSC1=NCCc1ccccc1	-5	-7	64*	0
Cc1ccc(Nc2nn(CN3CCOCC3)c(=S)s2)cc1	90*	-37	102	-1
COc1cccc2c(CCN)c[nH]c12	.	6	89*	0.35
O=C(Nc1ccccc1)N(Cc1ccc(F)cc1)c1ccccn1	.	.	111	.
Cc1ccc(NC(=O)Nc2cn(CC(C)C)c(=O)c3ccccc23)cc1N(C)C	.	.	73*	.
COCCNC(=O)Cn1cc2c(n1)-c1c(oc(C(=O)N3CCCC3)c1C)CC2	.	.	103	.
Cc1nc(C(=O)Nc2ccc(Cl)cc2)sc1C(=O)Nc1ccc(Cl)cc1	64*	5	69*	0.45
SMILES	MbtI inh	MenB inh	PV pol inh	AID504770
S=c1nc2c(n[nH]1)c1ccccc1n2Cc1ccccc1	.	-32	73*	2.5
Cc1ccccc1Nc1nc(N)nc(COC(=O)Cc2c[nH]c3ccccc23)n1	-9	-2	108	0.2
CCO/C=C1/C(=O)N(c2ccc(S(=O)(=O)N3CCOCC3)cc2)C(=O)c2ccccc21	17	-23	96	0.6
Oc1c(Br)cc(Cl)cc1/C=N/c1ccccn1	163	-104	75*	-1.3
CCOC(=O)c1c(CSc2ccc(C)cc2)n(C)c2cc(Br)c(O)c(CN(C)C)c12	-1	-20	102	2.2
Cc1ccc2o/c(=N\O)c(C(N)=O)cc2c1	100*	-12	100	-1.6
CC(C)C12CN3CC(C(C)C)(CN(C1)C3(C)C)C2=O	-9	-69	104	1.9
COc1ccc(Cc2nnc3n2N=C(c2ccc(C)c(C)c2)C(C)S3)cc1OC (stereo not given)	47	-18	87*	-0.2
S=c1cc(-c2ccccc2)[nH]c(=S)[nH]1	86*	-162	98	-0.05
S=c1[nH]c2ccccc2n1C1CCCCC1	98*	-14	100	0.3
Cc1ccccc1NC(=S)N/N=C/c1ccc(O)cc1O	21	-59	81*	1.9
CC(=O)N1CCc2c(sc3c2c(=O)n(-c2ccccc2)c(=O)n3CC(=O)Nc2cc(C)cc(C)c2)C1	.	.	107	.
CCN(CC)CCOC(=O)c1ccc(NC(=O)c2cc3cccc(OC)c3oc2=O)cc1	.	.	90*	.
O=C(NCc1ccccc1)c1ccco1	-18	-18	103	-1.4
COc1cccc(NC(=O)Nc2cn(C)c(=O)c3ccccc23)c1	-29	-14	85*	0.1
O=c1cccc2n1CC1CC2CN(c2nc(N3CCCCC3)nc(N3CCCCC3)n2)C1 (stereo not given)	5	0	99	-2.7*
Cc1nc(C(=O)Oc2ccc(Cl)cc2)sc1C(=O)Oc1ccc(Cl)cc1	55	-7	42*	0
Cc1cc(NC(=O)CCc2ccccc2)no1	.	.	.	-0.2
CCC(C)c1ccc(C2=Nn3c(nnc3C(C)C)SC2)cc1 (stereo not given)	51	-18	74*	-0.45
CCOC(=O)N1CCN(Cn2c(=S)sc3ccccc32)CC1	89*	-37	107	-0.55
CNc1ccc2cccc(O)c2n1	-34	-11	102	-3.3*
S=c1[nH]cnc2sc(-c3ccccc3)cc12	.	.	.	0.1
Cc1nn(CC(=O)NCc2cccnc2)c(=O)c2ccccc12	10	-44	102	1.8
CCNc1nc(NCC)n2c(SCC(=O)Nc3ccc(CC)cc3)nnc2n1	87*	-68	104	-0.55
C#CC(C)(C)NC(=O)c1snnc1C	-2	-11	104	-0.55
SMILES	MbtI inh	MenB inh	PV pol inh	AID504770
O=C(CSc1nnc(-c2ccco2)c(-c2ccco2)n1)Nc1ccc(C(=O)O)cc1	.	.	.	0.7
N[C@@H]1C[C@H]1c1ccccc1	6	36*	99	.
CCOC(=O)c1sc2nc(C(F)(F)F)nn2c1C	.	.	.	-2.5*
CC(C)CCNc1ncnc2c1cnn2-c1cccc(Cl)c1	.	.	109	.
N#CC1=C(SCC(=O)N(c2ccccc2)c2ccccc2)NC(=O)CC1c1ccco1 (stereo not given)	.	.	.	1.3
O=C(Nc1ccc(N2CCOCC2)c2nonc12)c1ccco1	1	-3	99	1.4
C=C[C@@H]1CN2CCC1C[C@@H]2[C@H](O)c1ccnc2ccccc12 (stereo not given in full)	-17	-2	99	.
CCSc1nc(C(=O)O)cc(=O)[nH]1	.	.	.	0.7
Cc1conc1NC(c1cccs1)c1ccc2cccnc2c1O (stereo not given)	97*	-73	118	1.1
CCc1cc(=O)oc2c(C)c(OCC(=O)Nc3ccc4c(c3)OCO4)ccc12	7	-20	80*	-0.7
Cc1ccc(C(=O)CSc2ncn[nH]2)c(C)c1	70*	-2	101	0.1
O=C(Cc1coc2cc(O)ccc12)OCc1ccccc1C(F)(F)F	-8	-17	100	-0.15
Brc1ccc(-c2csc(NN=C3CCCC3)n2)cc1	80*	-36	101	-0.3
O=S(=O)(Cc1ccccc1)c1nnnn1-c1ccccc1	-6	.	.	0.5
Cc1cc(NC(=O)CCCn2c(C)c3cnn(-c4ccccc4)c(=O)c3c2C)ccc1Br	.	.	100	.
S=c1nc(-c2cccs2)cn[nH]1	74*	-33	101	1.6
